The results in this text go back to PubChem BioAssay (EPA / NIEHS).

Structures are written as SMILES. Results filed as inconclusive are left out. Active and inactive are the calls of the source. The calls were made as follows: active = hit-call score of the fitted dose curve at least 0.9, where 1 is the maximum; inconclusive = response in the unintended direction; inactive = score below 0.9.

Test [1] is described as follows: TOX21_p53_BLA_p2_viability: Viability Assessment in the Tox21 HCT-116 p53 Agonism Beta-lactamase Assay, Phase 2 (AID 2283591).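 Also: compound exposure lasted 16 h at 37 °C; actives lower the ATP signal meaning cytotoxicity.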 In short, it runs like this:
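Cytotoxicity readout: CellTiter-Glo ATP luminescence, 30 min at room temperature, after the beta-lactamase read. Cells were HCT116 exposed 16 h at 37C to compounds pin-transferred at 217-fold dilution from DMSO stocks.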

In test [2] the target is Cellular tumor antigen p53 (Homo sapiens) (UniProt P04637). Description: TOX21_p53_BLA_p2_ratio: Tox21 HCT-116 p53 Agonism Beta-lactamase Assay, Ratio, Phase 2 (AID 2283592). In short, it runs like this: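 HCT-116 cells with p53-responsive beta-lactamase reporter, 4000 cells/well, preincubated 5 h, then compound in DMSO (217-fold dilution) for 16 h at 37C. CCF4-AM substrate 2 h at room temperature; 460/530 nm emission ratio fitted upward versus DMSO.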

A short description of test [3]: TOX21_p53_BLA_p3_viability: Viability Assessment in the Tox21 HCT-116 p53 Agonism Beta-lactamase Assay, Phase 3 (AID 2283593).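 Also: cells exposed to compound for 16 h before reading.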 In short, it runs like this: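 Cellular ATP was quantified by CellTiter-Glo luminescence, read after 30 min at room temperature. Beforehand, HCT116 cells (4000/well) received compound 5 h post-seeding, 217-fold diluted from DMSO, then incubated 16 h at 37C.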

Test [4] deals with Cellular tumor antigen p53 (Homo sapiens) (UniProt P04637). The test is described as follows: TOX21_p53_BLA_p3_ratio: Tox21 HCT-116 p53 Agonism Beta-lactamase Assay, Ratio, Phase 3 (AID 2283596). The gist of the method:
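HCT116 p53-bla cells (4000/well) given compound in DMSO (217-fold dilution) after 5 h, incubated 16 h at 37C. CCF4-AM substrate 2 h at room temperature; 460/530 nm emission ratio, gain fitted against DMSO.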

Test [5] is described as follows: TOX21_p53_BLA_p4_viability: Viability Assessment in the Tox21 HCT-116 p53 Agonism Beta-lactamase Assay, Phase 4 (AID 2283597).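 Also: hits lower the luminescence signal meaning cytotoxicity.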 The gist of the method:
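HCT-116 p53-bla cells, 4000/well, dosed after 5 h attachment and incubated 16 h at 37 °C, 5% CO2. Viability from CellTiter-Glo ATP luminescence after 30 min at room temperature, taken after the beta-lactamase read; loss of signal indicates cytotoxicity.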

In test [6] the target is Cellular tumor antigen p53 (Homo sapiens) (UniProt P04637). Description: TOX21_p53_BLA_p5_ratio: Tox21 HCT-116 p53 Agonism Beta-lactamase Assay, Ratio, Phase 5 (AID 2283599). In short, it runs like this: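 Beta-lactamase reporter ratio (blue 460 nm over green 530 nm, 405 nm excitation) after 2 h CCF4-AM loading, in HCT-116 cells exposed 16 h at 37 C to compounds pinned at 217-fold dilution. Increases relative to DMSO baseline scored.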

Test [7] can be described thus: TOX21_p53_BLA_p5_viability: Viability Assessment in the Tox21 HCT-116 p53 Agonism Beta-lactamase Assay, Phase 5 (AID 2283600). In short, it runs like this: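 HCT-116 p53 beta-lactamase reporter cells, 4000/well, were exposed to compound (pin transfer, 217-fold dilution) for 16 hours at 37C. Cellular ATP was read by CellTiter-Glo luminescence after 30 min at room temperature.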

Test [8] concerns the target Cellular tumor antigen p53 (Homo sapiens) (UniProt P04637). Description: TOX21_p53_BLA_p4_ratio: Tox21 HCT-116 p53 Agonism Beta-lactamase Assay, Ratio, Phase 4 (AID 2283601). In short, it runs like this: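 Signal is the blue/green (460nm/530nm) ratio of cleaved versus uncleaved CCF4-AM substrate, read after 2 h substrate loading. Cells were HCT116 carrying the p53-responsive beta-lactamase reporter, dosed 16 h at 37C, 5% CO2; CellTiter-Glo measured in parallel.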

Chain of Cellular tumor antigen p53 (Homo sapiens) (P04637 whole entry, looked up): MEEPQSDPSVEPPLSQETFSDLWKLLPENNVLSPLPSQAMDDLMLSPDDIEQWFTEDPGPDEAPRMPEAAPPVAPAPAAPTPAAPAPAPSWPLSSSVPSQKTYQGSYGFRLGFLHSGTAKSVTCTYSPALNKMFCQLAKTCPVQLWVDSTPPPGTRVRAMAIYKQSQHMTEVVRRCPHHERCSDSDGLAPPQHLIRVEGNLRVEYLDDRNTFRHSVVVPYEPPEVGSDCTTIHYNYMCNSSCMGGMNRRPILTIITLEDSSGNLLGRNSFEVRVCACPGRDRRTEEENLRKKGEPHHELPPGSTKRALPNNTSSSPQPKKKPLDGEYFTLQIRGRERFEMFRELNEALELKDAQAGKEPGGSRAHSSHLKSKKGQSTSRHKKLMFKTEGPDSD

For the compound `Nc1cc(S(=O)(=O)O)cc2cc(S(=O)(=O)O)cc(O)c12`, the compound was called inactive in test [1], in test [2], in test [3], in test [4], in test [5] and in test [6]. Moreover, the outcome in test [7] and in test [8] was inactive.

Regarding `NC(=O)C(c1ccccc1)(c1ccccc1)[C@@H]1CCN(CCc2ccc3c(c2)CCO3)C1`, the outcome in test [1], in test [2], in test [3], in test [4], in test [5] and in test [6] was inactive. The outcome in test [7] and in test [8] was inactive.

Usually AC50 stands for the midpoint of the concentration-response curve, whichever way the signal moves. In the case of `Cc1c(C(=O)NN2CCCCC2)nn(-c2ccc(Cl)cc2Cl)c1-c1ccc(Cl)cc1`, the AC50 in test [1] is 28.3 µM (active); in test [3] it was 23 µM (active); in test [5] it was 21.4 µM (active); in test [6], 37.8 µM (active); in test [7], 23 µM (active). The result in test [2], in test [4] and in test [8] was inactive.

Take `CN1C(=O)OC(C)(C)C1=O`: the result in test [1], in test [2], in test [3], in test [4], in test [5] and in test [6] was inactive. The compound was called inactive in test [7] and in test [8].

On to `COCC(=O)O[C@]1(CCN(C)CCCc2nc3ccccc3[nH]2)CCc2cc(F)ccc2[C@@H]1C(C)C`, for which the AC50 was 13.1 µM (active) in test [1]; 22.4 µM (active) in test [2]; 10.9 µM (active) in test [3]; 19.6 µM (active) in test [4]; 9.78 µM (active) in test [5]; 25.4 µM (active) in test [6]. The AC50 in test [7] is 15.8 µM (active); in test [8], 21.6 µM (active).

For `c1ccc2c(CC3=NCCN3)cccc2c1`, the compound was classed as inactive in test [1], in test [2], in test [3], in test [4], in test [5] and in test [6]. Moreover, the result in test [7] and in test [8] was inactive.

As for `CCCCCCCCCCn1cc[n+](CCCCCCCCCC)c1C`, the concentration at half-maximal activity (AC50) in test [1] is 44.2 µM (active); in test [2], 18.7 µM (active); in test [3], 46.1 µM (active); in test [4], 20.1 µM (active); in test [5], 57.5 µM (active); in test [6], 74.1 µM (active). The figures for the AC50 in test [7] and in test [8] were 75.2 µM (active) and 73.6 µM (active), respectively.

`CC(C)OC(=O)CCCCC(=O)OC(C)C`: the call in test [1], in test [3], in test [4], in test [5] and in test [7] was inactive. The AC50 in test [2] was 60.5 µM (active); in test [6] it was 71.9 µM (active); in test [8] it was 69 µM (active).

Take `CCOc1ccc(Cc2nccc3cc(OCC)c(OCC)cc23)cc1OCC`: the result in test [1], in test [2], in test [3], in test [4], in test [5] and in test [6] was inactive. For the same compound, the outcome in test [7] and in test [8] was inactive.

Turning to `CN(C)[C@@H]1C(=O)C(C(=O)NCN2CCCC2)=C(O)[C@@]2(O)C(=O)C3=C(O)c4c(O)cccc4[C@@](C)(O)C3C[C@@H]12` (stereo not given in full), the result in test [1], in test [2], in test [3], in test [4], in test [5] and in test [6] was inactive. Further, the compound was called inactive in test [7] and in test [8].

In the case of `NC(N)=NCC1COc2ccccc2O1` (stereo not given), the result in test [1], in test [2], in test [3], in test [4], in test [5] and in test [6] was inactive. In addition, the call in test [7] and in test [8] was inactive.

For the compound `CCCCCCOc1ccc(C(=N)N(CCCC)CCCC)c2ccccc12`, the AC50 in test [1] was 23 µM (active); in test [2] it was 32.7 µM (active); in test [3], 23 µM (active); in test [4], 36.4 µM (active); in test [5], 10.1 µM (active); in test [6], 29.5 µM (active). Moreover, the results for the AC50 in test [7] and in test [8] were 23 µM (active) and 19.9 µM (active), respectively.

`CC(C)(C)C(=O)O`: the compound was classed as inactive in test [1], in test [2], in test [3], in test [4], in test [5] and in test [6]. For the same compound, the outcome in test [7] and in test [8] was inactive.

Take `COc1cc2c(N3CCN(C(=O)Nc4ccc(OC(C)C)cc4)CC3)ncnc2cc1OCCCN1CCCCC1`: the outcome in test [1], in test [3], in test [5] and in test [7] was inactive. For the same compound, the AC50 was 35.5 µM (active) in test [2], 36.9 µM (active) in test [4], 34.7 µM (active) in test [6] and 25.2 µM (active) in test [8].

As to `CCC(C)[C@H]1O[C@]2(C=C[C@@H]1C)C[C@@H]1C[C@@H](C/C=C(\C)[C@@H](O[C@H]3C[C@H](OC)[C@@H](O[C@H]4C[C@H](OC)[C@H](NC(C)=O)[C@H](C)O4)[C@H](C)O3)[C@@H](C)/C=C/C=C3\CO[C@@H]4[C@H](O)C(C)=C[C@@H](C(=O)O1)[C@]34O)O2` (stereo not given in full), the AC50 in test [1] was 13 µM (active); in test [2], 15 µM (active); in test [3], 23 µM (active); in test [4], 34.5 µM (active); in test [5] it was 9.38 µM (active); in test [6], 22.3 µM (active). Besides, the AC50 in test [7] is 15.8 µM (active); in test [8] it was 12 µM (active).
